Screens from PubChem.
A selection: hits, their analogues and other compounds. The true share with any hit is near 1.8%.
Gli-Sufu block = antagonists of Gli-Sufu signaling; Sufu-KO-LIGHT fibroblasts, Gli luciferase reporter luminescence; inhibition, % at 5 µM; actives 0.74% (n = 340,000);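 active = inhibition above about 55%, limit read from the data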
Jurkat NFkB inh = inhibitors of the PMA/ionomycin-induced NF-kB reporter in Jurkat cells; PMA/ionomycin-induced NF-kB luciferase reporter, luminescence; inhibition, % at 4 µM; actives 0.53% (n = 330,000); AID 435003; in the data active = inhibition above about 50%
697 NFkB inh = lowers PMA/ionomycin-induced NF-kB signal in 697 B cells; 697 B-cell NF-kB luciferase reporter, 16 h; inhibition, % at 4 µM; actives 0.33% (n = 330,000); in the data active = inhibition above about 35%
Beta apoptosis = blocks beta cell apoptosis | actives 0.8% (n = 300,000) | protection from apoptosis, % (concentration not given with the values) | AID 435005 | INS-1E cytokine-induced death, ATP luminescence, 48 h; percent of positive-control rescue, neutral wells zero;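 active = Every replicate reaches about 75%, or at least half do and their mean reaches it too, limit read from the data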;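 note: higher means more ATP so stronger rescue from cytokine killing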
Gli-Sufu confirm = Gli-SUFU antagonism confirmation, single concentration; AID 602428; Sufu-KO-LIGHT cells, Gli luciferase reporter, luminescence; actives 40% (n = 2,500); inhibition, % at 5 µM; shares compounds with Gli-Sufu block;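 active = mean inhibition at 5 µM reaching about 45%, limit read from the data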
SufuKO cytotox = counter-screen for Gli-SUFU antagonists: cytotoxicity; actives 32% (n = 2,500); shares compounds with Gli-Sufu block; Sufu-KO-LIGHT cells cytotoxicity, ATP luminescence; cytotoxicity, % at 5 µM; AID 651994;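 active = mean cytotoxicity at 5 µM above about 25%, limit read from the data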;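 note: cells exposed to compound overnight for roughly 16 to 18 hours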
Wnt3a counter = counter-screen for Gli-SUFU antagonists: Wnt3a reporter inhibition; shares compounds with Gli-Sufu block; Wnt-LIGHT cells, Wnt3a-driven luciferase reporter, luminescence; inhibition, % at 6.25 µM; actives 20% (n = 2,500);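 active = mean inhibition above about 25%, limit read from the data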
Hits are given with their value; n = inactive; x = no result shown.

SMILES	Gli-Sufu block	Jurkat NFkB inh	697 NFkB inh	Beta apoptosis	Gli-Sufu confirm	SufuKO cytotox	Wnt3a counter
COc1ccccc1Nc1nc(NCc2ccco2)c2ccccc2n1	n	n	n	n	x	x	x
Cc1cc(C)n2c(SCC(=O)Nc3ccccc3C#N)nnc2n1	n	n	n	n	x	x	x
O=C1C=C(c2ccc3c(c2)OCO3)C[C@@H](c2ccc3c(c2)OCO3)C1	n	n	n	n	x	x	x
CC1CN(CCCCOc2cccc(Oc3ccccc3)c2)CC(C)O1 (stereo not drawn)	n	n	n	n	x	x	x
CC(OC(=O)C1CC1)C(=O)Nc1cc(Cl)cc(Cl)c1 (stereo not drawn)	n	n	n	n	x	x	x
Cc1oc(/N=C/c2ccc(Cl)cc2)c(C#N)c1C	71	n	n	n	n	n	n
Cc1cccc(C)c1NC(=O)CSc1nnnn1C	57	n	n	n	n	n	n
c1ccc(C2OCC3(CO2)COC(c2ccccc2)OC3)cc1 (stereo not drawn)	n	n	n	n	x	x	x
S=C(Nc1ccc(Cl)cc1)NC1CC2CCCC(C1)N2C1CCCC1 (stereo not drawn)	60.5	n	n	n	n	31.1	n
NC(=O)c1ccccc1OCC(=O)N1CCC(Cc2ccccc2)CC1	n	n	n	n	45.8	n	27.1
Cc1cc(C)c(C(N)=O)c(SCC(=O)c2cc(C)n(-c3cc(C)on3)c2C)n1	n	n	n	n	59.5	33.5	n
CNC(=O)/C(=N\O)c1ccccc1	x	n	n	x	x	x	x
CCN1C(=O)C(CC(=O)Nc2ccc(OC)cc2)N(CCN2CCOCC2)C1=S (stereo not drawn)	n	n	n	n	x	x	x
COc1ccc(N(CC(=O)NCCC2=CCCCC2)S(=O)(=O)c2ccccc2)cc1	57.3	n	n	n	n	n	n
CCOc1ccc(/C=N/NS(=O)(=O)c2ccc(C)cc2)cc1OC	n	n	n	n	x	x	x
O=C(N1CCN(Cc2ccccc2)CC1)C(Cl)(Cl)Cl	n	n	n	n	x	x	x
O=c1nc(N/N=C/c2ccccn2)cn[nH]1	67.3	n	n	n	70.7	32.6	77.7
CCNC(=O)C(=O)Nc1ccc([N+](=O)[O-])cc1	n	n	n	n	x	x	x
O=C(c1cc2n(n1)C(C(F)(F)F)CC(c1ccc(Cl)cc1)N2)N1CCCC1 (stereo not drawn)	57.1	n	n	n	n	n	n
CCCCCCc1cc2cc(C(=O)Nc3cccc(OC)c3)c(=O)oc2cc1O	61.2	n	n	99.0	58.0	n	78.8
CN1CCCN(Cc2ccccc2C(F)(F)F)CC1	94	n	n	n	n	n	n
OC(COCc1ccccc1F)CN1CCCCC1 (stereo not drawn)	n	n	n	n	x	x	x
Cc1ccc(CNc2nc(C)cs2)cc1	73.1	n	n	n	n	n	n
CN1CCN(C(c2ccc(Cl)cc2)c2cc(Cl)c3cccnc3c2O)CC1 (stereo not drawn)	n	n	n	n	x	x	x
CC(C)(C)OC(=O)NCCCCCc1nnc(SCc2ccccc2)o1	n	n	n	n	x	x	x
SMILES	Gli-Sufu block	Jurkat NFkB inh	697 NFkB inh	Beta apoptosis	Gli-Sufu confirm	SufuKO cytotox	Wnt3a counter
O=C(Cc1cccs1)Nc1nnc(COc2ccccc2)s1	99.0	n	n	n	n	n	n
COc1ccc(-n2nc(C(=O)NCC(=O)NCCC3=CCCCC3)c3ccccc3c2=O)c(OC)c1	56.2	n	n	n	n	n	n
Cc1cccc(C)c1NC(=S)N(CCN1CCCCCC1)Cc1ccco1	n	n	n	n	n	n	n
CCN1C(=NCCCOC(C)C)N[C@@H](CCc2ccccc2)[C@H](C(=O)NCCCOC(C)C)[C@H]1C	55.6	n	n	n	56.8	29.8	n
CCOc1ccc2[nH]c3c(N4CCN(C(=O)c5ccco5)CC4)ncnc3c2c1	60	n	n	n	50	n	n
COc1cc2ccccc2cc1C(=O)Nc1ccc(CN2CCOCC2)cc1	n	n	n	n	x	x	x
COc1ccc(CCNC(=O)Cc2nn(C)c(=O)c3ccccc23)cc1OC	n	n	n	n	x	x	x
COc1ccccc1CNC(=O)C(=O)NCCC1CCCCN1S(=O)(=O)c1ccc(C)cc1 (stereo not drawn)	n	n	n	n	n	n	n
O=C(CSC(=S)N1CCCC1)c1cc(Br)cc(Br)c1O	85	n	n	n	n	n	n
Cc1nn(C)cc1CN(C)C(=O)c1nn2c(c1Cl)NC(c1cccs1)CC2C(F)(F)F (stereo not drawn)	n	n	n	n	x	x	x
CCOc1ccccc1C1C2=C(COC2=O)Nc2cc3c(cc21)OCO3 (stereo not drawn)	n	n	n	n	52	62	n
CCS(=O)(=O)c1ccc2oc(SCC(=O)NCCC3=CCCCC3)nc2c1	n	n	n	n	x	x	x
COc1cc(NC(=S)NCC2CCCO2)c(OC)cc1Cl (stereo not drawn)	n	n	n	n	x	x	x
O=C(Nc1ccccc1)c1cccc(N2C(=O)C3C4CC(C(Br)C4Br)C3C2=O)c1 (stereo not drawn)	n	n	n	x	x	x	x
COc1cc(C=O)c(-c2c(C=O)cc(OC)c3c2OCO3)c2c1OCO2	63	n	n	n	n	n	n
Nc1nonc1NN=C1CCCCC1	n	n	n	n	x	x	x
CCCCOc1ncnc2c1[nH]c1ccc(OCC)cc12	n	n	n	n	x	x	x
O=S(=O)(NCc1ccncc1)c1ccc(S(=O)(=O)NCC2CCCO2)cc1 (stereo not drawn)	n	n	n	n	n	n	25.7
CCC1(C)OC(=O)N(CCCn2ccnc2C)C1(C)O (stereo not drawn)	n	n	n	n	x	x	x
COc1ccc(/C=C2\SC(=S)N(CCCC(=O)Nc3cccc(C(=O)O)c3)C2=O)cc1OC	n	n	n	n	x	x	x
Cc1nc2ccccn2c1C(=O)NNS(=O)(=O)c1ccc(C(C)(C)C)cc1	n	n	n	n	48	27	n
Cc1ccc(C23CC4CC(CC(NC(=O)NN)(C4)C2)C3)cc1	n	n	n	n	n	n	n
O=C1CN(C(=O)CSc2nc3cc(Cl)ccc3c(=O)n2Cc2ccccc2)c2ccccc2N1	n	n	n	n	x	x	x
CCN(CC)S(=O)(=O)c1cc(NC(=O)CNc2cccc(S(=O)(=O)N3CCOCC3)c2)ccc1C	95.4	n	n	n	45.8	36.2	n
N#Cc1c(N)nc2c(c1-c1ccco1)CCCCC2	97.6	n	n	n	n	n	n
Nc1nc(SCc2ccc3c(c2)OCCO3)n[nH]1	n	n	n	n	x	x	x
Clc1ccc(C[n+]2cc(-c3ccccc3)n3c2CCCCC3)c(Cl)c1	85.6	n	n	n	87.1	44.1	n
COc1cc2nc(SCc3ccc(F)cc3)n(Cc3cccs3)c(=N)c2cc1OC	n	n	n	n	x	x	x
